FAS TE block – FAS thioesterase domain inhibitors, primary screen, biochemical, fluorescence intensity, uHTS; inhibition, % at 15 µM; Fatty acid synthase (Homo sapiens), P49327; hit rate 0.67% among 360,000; recombinant FAS-TE, OMFH fluorogenic substrate, fluorescence endpoint; AID 602261, 2012;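 active = compounds whose normalised, plate-corrected inhibition of enzyme fluorescence in the single-dose primary screen is 50% or more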;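 also: 0% = DMSO with enzyme and 100% = substrate without enzyme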
PLCg1 inh – PLC-gamma1 enzyme inhibitors, primary screen, biochemical, fluorescence, purified enzyme; 1-phosphatidylinositol 4,5-bisphosphate phosphodiesterase gamma-1 (Homo sapiens), P19174; fluorogenic substrate; inhibition, % at 12.2 µM; hit rate 0.84% among 370,000
H9c2 protect – cardioprotection against H2O2-induced cell death, primary screen, uHTS, H9c2 cells, ATPLite luminescence; H9c2 cardiomyocytes, H2O2 injury protection, 2 h; protection from H2O2 cell death, % at 20 µM; hit rate 0.63% among 360,000; AID 588492, 2011;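 active = compounds giving at least 50% protection of heart cells from peroxide-induced death in the single-dose screen, raw or plate-pattern-corrected value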;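 also: 0% = DMSO wells with peroxide and 100% = DMSO wells without peroxide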
PLC-beta3 inh – human PLC-beta3 inhibitors, primary screen, biochemical, fluorescence; Purified PLC-beta3, fluorogenic substrate; inhibition, % at 12.2 µM; hit rate 0.18% among 370,000; AID 720704, 2013; in the data active = inhibition above about 11%;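 also: 0% = median of compound wells on plate and 100% = full blocker control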
PLCgamma1 ctr – PLC-gamma1 enzyme inhibitors, counter-screen for PLC-beta3 inhibitor project, biochemical, fluorescence; shares compounds with PLCg1 inh; purified PLC-gamma1, fluorogenic substrate; inhibition, % at 12.3 µM; hit rate 3.1% among 3,300; AID 743258, 2014
PLCbeta3 conf – PLC-beta3 inhibitor confirmation, biochemical, fluorescence, purified enzyme; shares compounds with PLCg1 inh; hit rate 1% among 3,300; fluorogenic substrate fluorescence; inhibition, % at 12.3 µM; AID 743261, 2014; in the data active = inhibition above about 11%
* marks the source's active call; other numbers are inactive results; . = not tested or not shown. Rows were chosen to be rich in hits. Some 2.2% of all compounds tested hit in one or more screens of this group. Rule as the data show it, unless noted: active = inhibition above about 9.5%; inactive = the rest.

SMILES	FAS TE block	PLCg1 inh	H9c2 protect	PLC-beta3 inh	PLCgamma1 ctr	PLCbeta3 conf
O=C(Nc1ccc(F)cc1)Nc1nnc(COc2ccccc2F)s1	2	11*	-10	6	-5	-4
OCC[C@H]1C[C@H](O)[C@@H](O)[C@]2(CCCc3ccccc3O2)O1	-15	0	4	11*	5	4
C[C@@H]1CN([C@H](C)CO)C(=O)c2cc(Br)cnc2O[C@H]1CN(C)C(=O)Nc1ccc2c(c1)OCO2	-8	2	8	0	.	.
CC(C)CN(CC(C)C)C(=O)c1cn(C(C)c2ccccc2)nn1 (stereo unspecified)	.	3	.	3	.	.
CCN(C[C@H]1N[C@@](C)(C(=O)OC)[C@H]2C(=O)N(Cc3ccccc3)C(=O)[C@@H]12)C(=O)COC	-5	3	3	3	.	.
COCC(=O)Nc1cc([N+](=O)[O-])ccc1C	6	0	11	-2	.	.
CCN(c1cccc(C(F)(F)F)c1)S(=O)(=O)c1ccc2c(c1)CCN2C(C)=O	38	14*	-14	5	-9	-5
FC(F)(F)c1cc(CO[C@@H]2CCCN[C@@H]2c2ccccc2)cc(C(F)(F)F)c1	7	10*	-25	9	-10	-2
Cc1ccc(Cn2nnc3c2-c2cc(F)ccc2S(=O)(=O)N(C(C)(C)C)C3)cc1	.	9	.	4	.	.
CCNC(=O)N(C)[C@H]1C[C@H]2c3[nH]c4c(-c5ccc6c(c5)OCO6)cccc4c3CCN2C(=O)[C@H]1[C@H](C)O	.	-24	.	-36	.	.
CN(c1ccc(F)cc1)S(=O)(=O)c1ccc(Cl)c(C(=O)Nc2ccncc2)c1	3	1	-18	-7	.	.
Cc1cccc2cc(CN(Cc3ccco3)C(=O)Nc3cccc(C#N)c3)c(Cl)nc12	34	11*	-2	7	-5	-1
Cc1[nH]n(-c2ccccc2)c(=O)c1C(c1cccc([N+](=O)[O-])c1O)c1c(C)[nH]n(-c2ccccc2)c1=O	4	31*	-11	14*	4	4
COC(=O)[C@]12C[C@H](CC(=O)NCC3CCCCC3)C(=O)N(CCC3=CCCCC3)C1=C[C@H](C(C)C)O[C@@H]2C1CC1	.	3	.	0	.	.
CCCCCCC1CC(CSC(=N)N)OC1=O (stereo unspecified)	-18	11*	-14	6	7	0
CCCNC(=O)c1cc2c(C(F)(F)F)nn(C)c2s1	-8	13*	6	1	-5	-1
COc1ccc(CCNC(=O)C23CN(Cc4ccccc4)CC2C(c2cccc([N+](=O)[O-])c2)=NO3)cc1 (stereo unspecified)	38	-2	-1	3	.	.
COc1cc(/C=C/C(=O)O)ccc1O	-1	1	1	-7	.	.
O=c1ccnc2n1COCS2	-4	12*	2	0	-5	-1
Cc1ccc(NC(=O)COC(=O)CNC(=O)c2cccs2)cc1S(=O)(=O)N1CCOCC1	0	1	3	-1	.	.
COc1ccc(Nc2nc(C)nc3c2nnn3Cc2ccccc2Cl)c(OC)c1	-2	-11	-7	-14	.	.
COc1ccc(-c2ccc(C)cc2)cc1[C@H]1[C@H]2C=CC[C@@H](C)[C@@H]2C(=O)N1Cc1ccccc1	25	5	-14	11*	-6	-3
Cc1nn(CCOc2ccccc2)c(=O)n1-c1ccc(F)cc1	-8	11*	-3	0	-4	-2
CC1(C(=O)NCCc2c[nH]c3ccccc23)CCN1CC1CCCCC1 (stereo unspecified)	10	-1	-2	0	.	.
COCCCNC(=O)C[C@H]1C[C@@]2(C(=O)OC)C(=C[C@H](C(C)(C)C)O[C@@H]2C)N(CCc2ccc(OC)c(OC)c2)C1=O	.	-3	.	3	.	.
CCOC(=O)Cc1csc(SCC(=O)c2c(N)n(CC(C)C)c(=O)n(C)c2=O)n1	-5	10*	-14	0	-2	2
COc1ccccc1C1OC(c2cccc([N+](=O)[O-])c2)=NN1C(C)=O (stereo unspecified)	22	0	-1	4	.	.
Cc1ccc(C(=O)OCc2c(C)noc2C)cc1NC(=O)c1ccco1	-4	11*	2	9	5	-5
COc1ccc(CN2C(=O)C(C)Oc3ccccc32)cc1 (stereo unspecified)	10	1	-4	-6	.	.

Compound activity deposited in PubChem by several laboratories.
